For 23 compounds, outcome and AC50 results are on record in PubChem BioAssay (EPA / NIEHS).

Results filed as inconclusive are left out. Calls of active or inactive are those of the source. How the source made its calls: active means hit-call score of the fitted dose curve at least 0.9, where 1 is the maximum; inconclusive means response in the unintended direction; inactive means score below 0.9.

Sequence of human Esterase Plasma (ES), BCHE (gene 590) (P06276 whole entry, looked up): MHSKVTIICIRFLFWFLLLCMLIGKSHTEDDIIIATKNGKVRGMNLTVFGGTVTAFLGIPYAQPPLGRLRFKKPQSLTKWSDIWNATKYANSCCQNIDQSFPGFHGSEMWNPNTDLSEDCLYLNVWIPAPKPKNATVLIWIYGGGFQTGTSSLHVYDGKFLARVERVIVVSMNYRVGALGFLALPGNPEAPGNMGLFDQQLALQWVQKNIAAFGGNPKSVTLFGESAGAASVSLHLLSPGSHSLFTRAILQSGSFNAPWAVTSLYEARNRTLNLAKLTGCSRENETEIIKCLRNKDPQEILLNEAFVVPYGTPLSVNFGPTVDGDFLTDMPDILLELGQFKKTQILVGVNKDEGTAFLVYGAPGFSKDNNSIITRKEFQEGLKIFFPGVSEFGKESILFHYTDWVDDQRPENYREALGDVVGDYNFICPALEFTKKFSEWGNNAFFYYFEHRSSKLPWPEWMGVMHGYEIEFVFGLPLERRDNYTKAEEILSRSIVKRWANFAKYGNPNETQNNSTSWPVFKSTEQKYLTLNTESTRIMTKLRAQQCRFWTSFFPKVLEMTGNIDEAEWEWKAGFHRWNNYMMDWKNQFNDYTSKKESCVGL
Sequence of human Elastase, ELANE (gene 1991) (P08246 whole entry, looked up): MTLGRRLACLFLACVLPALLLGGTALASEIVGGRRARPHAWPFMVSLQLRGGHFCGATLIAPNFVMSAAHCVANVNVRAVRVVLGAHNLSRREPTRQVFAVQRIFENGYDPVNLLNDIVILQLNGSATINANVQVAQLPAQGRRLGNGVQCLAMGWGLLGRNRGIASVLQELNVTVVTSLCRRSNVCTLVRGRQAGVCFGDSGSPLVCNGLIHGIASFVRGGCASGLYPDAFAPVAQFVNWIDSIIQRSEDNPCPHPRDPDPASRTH
Sequence of human Ephrin type-B Receptor 1 (EphB1), EPHB1 (gene 2047) (P54762 whole entry, looked up): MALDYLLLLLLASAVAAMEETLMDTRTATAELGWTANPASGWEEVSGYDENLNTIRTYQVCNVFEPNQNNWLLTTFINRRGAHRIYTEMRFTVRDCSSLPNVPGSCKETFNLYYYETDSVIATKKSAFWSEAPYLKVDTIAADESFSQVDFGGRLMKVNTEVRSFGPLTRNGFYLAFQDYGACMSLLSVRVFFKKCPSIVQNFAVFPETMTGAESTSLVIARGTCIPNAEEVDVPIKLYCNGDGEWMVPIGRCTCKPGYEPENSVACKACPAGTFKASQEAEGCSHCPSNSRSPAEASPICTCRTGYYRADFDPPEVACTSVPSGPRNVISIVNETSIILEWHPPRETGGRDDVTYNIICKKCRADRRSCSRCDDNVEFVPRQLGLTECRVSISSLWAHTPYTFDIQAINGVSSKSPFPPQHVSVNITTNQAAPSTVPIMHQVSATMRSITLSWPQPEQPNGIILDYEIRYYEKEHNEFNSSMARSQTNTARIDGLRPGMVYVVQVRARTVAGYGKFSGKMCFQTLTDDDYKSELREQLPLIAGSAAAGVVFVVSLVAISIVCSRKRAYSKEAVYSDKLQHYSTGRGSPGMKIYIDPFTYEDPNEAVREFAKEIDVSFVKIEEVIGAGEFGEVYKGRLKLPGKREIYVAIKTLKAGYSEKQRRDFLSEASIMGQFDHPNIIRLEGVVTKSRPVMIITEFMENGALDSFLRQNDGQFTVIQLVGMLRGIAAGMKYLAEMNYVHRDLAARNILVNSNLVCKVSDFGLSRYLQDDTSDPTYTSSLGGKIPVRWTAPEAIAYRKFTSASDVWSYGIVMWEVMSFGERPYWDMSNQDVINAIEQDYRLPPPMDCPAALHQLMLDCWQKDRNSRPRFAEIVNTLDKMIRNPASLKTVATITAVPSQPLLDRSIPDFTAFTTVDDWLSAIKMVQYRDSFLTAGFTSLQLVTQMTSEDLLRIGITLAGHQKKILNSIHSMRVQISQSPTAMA

The target in the first test is human Dual Specificity Protein Phosphatase 3 (DUSP3), DUSP3 (gene 1845) (UniProt P51452). The experiment in a line: NVS_ENZ_hDUSP3: NovaScreen (NVS) Enzymatic Assay for human Dual Specificity Protein Phosphatase 3 (DUSP3) (AID 2283152). In short, it runs like this: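 Cell-free assay with recombinant human DUSP3 and fluorogenic substrate, read by fluorescence intensity. Primary screen ran duplicate at 25 uM; actives followed up in concentration series; loss of signal versus DMSO scored.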
Sequence of human Dual Specificity Protein Phosphatase 3 (DUSP3), DUSP3 (gene 1845) (P51452 whole entry, looked up): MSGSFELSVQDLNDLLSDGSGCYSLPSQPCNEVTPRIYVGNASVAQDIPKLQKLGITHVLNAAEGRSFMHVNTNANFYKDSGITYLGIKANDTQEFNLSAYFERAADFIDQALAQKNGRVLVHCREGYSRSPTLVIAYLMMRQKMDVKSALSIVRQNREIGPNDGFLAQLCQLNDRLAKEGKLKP
Consider `C#CCC1=C(C)C(OC(=O)C2C(C=C(C)C)C2(C)C)CC1=O` (stereo not drawn), for which the outcome was inactive. Take `CCCOCC(=Nc1ccc(Cl)cc1C(F)(F)F)n1ccnc1`: the call was inactive. The term AC50 denotes the midpoint of the concentration-response curve, whichever way the signal moves. Turning to `CN(C)[C@@H]1C(=O)C(C(N)=O)=C(O)[C@@]2(O)C(=O)C3=C(O)c4c(O)cccc4[C@@](C)(O)[C@H]3[C@H](O)[C@@H]12`, the AC50 is 2.62 µM (active). As for `CC[C@H](C)[C@H]1O[C@]2(C=C[C@@H]1C)C[C@@H]1C[C@@H](C/C=C(\C)[C@@H](O[C@H]3C[C@H](OC)[C@@H](O[C@H]4C[C@H](OC)[C@@H](NC)[C@H](C)O4)[C@H](C)O3)[C@@H](C)/C=C/C=C3\CO[C@@H]4[C@H](O)C(C)=C[C@@H](C(=O)O1)[C@]34O)O2`, the compound was called inactive. The same measure, in the same setting: the value for `C=C(C)[C@H]1Cc2c(ccc3c2O[C@@H]2COc4cc(OC)c(OC)cc4[C@@H]2C3=O)O1` was “inactive”; that for `CCCCOC(=O)[C@@H](C)Oc1ccc(Oc2ccc(C#N)cc2F)cc1` was “inactive”; that for `S=C1NCCN1` was “inactive”.

The target in another test is human Elastase, ELANE (gene 1991) (UniProt P08246). Briefly: NVS_ENZ_hElastase: NovaScreen (NVS) Enzymatic Assay for human Elastase (AID 2283153). The method, then:
NVS_ENZ_hElastase is a biochemical, single-readout assay that uses extracted gene-proteins from Human neutrophils in a cell-free assay. Measurements were taken 1.5 hours after chemical dosing in a 96-well plate.NVS_ENZ_hElastase is one of one assay component(s) measured or calculated from the NVS_ENZ_hElastase assay. It is designed to make measurements of enzyme activity, a form of enzyme reporter, as detected with absorbance signals by Spectrophotometry technology.Data from the assay component NVS_ENZ_hElastase was analyzed into 1 assay endpoint. This assay endpoint, NVS_ENZ_hElastase, was analyzed in the positive analysis fitting direction relative to DMSO as the negative control and baseline of activity. Using a type of enzyme reporter, loss-of-signal activity can be used to understand changes in the enzymatic activity as they relate to the gene ELANE. Furthermore, this assay endpoint can be referred to as a primary readout, because this assay has produced multiple assay endpoints where this one serves a enzymatic activity function. To generalize the intended target to other relatable targets, this assay endpoint is annotated to the protease intended target family, where the subfamily is serine protease.
(§1) Binding assays used specific radioligands (tritiated, iodinated) with non-radioactive competitive displacement ligands in agonist or antagonist protocols (as indicated) and various reference compounds and inhibitors to titrate specific binding to receptors and transporters. Most enzyme assays (CYPs, kinases, phosphatases, proteases, HDACs) used recombinant protein and specific substrates (fluorescence mostly, some colorimetric and radioactive) and inhibitors, followed by a biochemical separation of substrate and product. All assays for the biochemical HTS were initially run in duplicate at a single concentration (10 uM for CYP450 assays and 25 uM for all others). Assay-chemical combinations meeting a pre-defined threshold (e.g., 30% inhibition and other criteria defined below) were then run in singleton concentration-response format with maximum concentration of 20 uM for CYPs and 50 uM for all others. Each assay was run with positive and negative controls, and concurrent controls on every plate. The follow-up (secondary) screen tested active chemical-pairs in concentration series, as well as a few additional assays not tested in the primary screen, some selected negative inactives, and several cases re-run in the concentration series for confirmatory purposes.
In the case of `CCOP(=O)(OCC)Oc1cc(C)nc(C(C)C)n1`, the outcome was inactive. Still for that read-out and setting: the entry for `CC(C)[C@H](C(=O)O[C@H](C#N)c1cccc(Oc2ccccc2)c1)c1ccc(Cl)cc1` is “inactive”. Consider `CCOP(=S)(OCC)Oc1cc(C)nc(C(C)C)n1`, for which the compound was called inactive. As to `CCCSP(=O)(OCC)Oc1ccc(Br)cc1Cl` (stereo not drawn), the half-maximal activity concentration (AC50) is 25 µM (active). On to `S=C1NCCN1`, for which the compound was called inactive.

For the next test, the target named is human Ephrin type-B Receptor 1 (EphB1), EPHB1 (gene 2047) (UniProt P54762). The experiment in a line: NVS_ENZ_hEphB1: NovaScreen (NVS) Enzymatic Assay for human Ephrin type-B Receptor 1 (EphB1) (AID 2283154). The method, then:
NVS_ENZ_hEphB1 is a biochemical, single-readout assay that uses extracted gene-proteins in a cell-free assay. Measurements were taken 1 hour after chemical dosing in a 384-well plate.NVS_ENZ_hEphB1 is one of one assay component(s) measured or calculated from the NVS_ENZ_hEphB1 assay. It is designed to make measurements of enzyme activity, a form of enzyme reporter, as detected with fluorescence intensity signals by Fluorescence and electrophoretic mobility shift technology.Data from the assay component NVS_ENZ_hEphB1 was analyzed into 1 assay endpoint. This assay endpoint, NVS_ENZ_hEphB1, was analyzed in the positive analysis fitting direction relative to DMSO as the negative control and baseline of activity. Using a type of enzyme reporter, loss-of-signal activity can be used to understand changes in the enzymatic activity as they relate to the gene EPHB1. Furthermore, this assay endpoint can be referred to as a primary readout, because this assay has produced multiple assay endpoints where this one serves a enzymatic activity function. To generalize the intended target to other relatable targets, this assay endpoint is annotated to the kinase intended target family, where the subfamily is receptor tyrosine kinase.
as §1, with “Assay-chemical combinations meeting a pre-defined threshold (e.g., 30% inhibition and other criteria defined below) were then run in singleton concentration-response format with maximum concentration of 20 uM for CYPs and 50 uM for all others.” left out
Take `CNC(=O)Oc1cccc2c1OC(C)(C)O2`: the outcome was inactive. Still for that read-out and setting: the value for `CCc1cccc(C)c1N(C(=O)CCl)C(C)COC` (stereo not drawn) was “inactive”. Still for that read-out and setting: the entry for `COP(=O)(OC)C(O)C(Cl)(Cl)Cl` (stereo not drawn) is “inactive”.

As for `CCOP(=S)(OCC)OC(Cl)C(Cl)(Cl)Cl` (stereo not drawn), the result was inactive.

As for `CCCCSP(=O)(SCCCC)SCCCC`, the compound was called inactive. The same measure, in the same setting: the value for `CC(COc1ccc(Oc2ccccc2)cc1)Oc1ccccn1` (stereo not drawn) was “inactive”. On the same count and under the same terms, the entry for `CCCSP(=O)(OCC)Oc1ccc(Br)cc1Cl` (stereo not drawn) is “inactive”.

In the next test the target is human Esterase Plasma (ES), BCHE (gene 590) (UniProt P06276). Briefly: NVS_ENZ_hES: NovaScreen (NVS) Enzymatic Assay for human Esterase Plasma (ES) (AID 2283157). In short, it runs like this:
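Esterase from human plasma, cell-free, colorimetric absorbance read 0.25 h after dosing. Screened at 25 uM in duplicate, with threshold-passing chemicals run in concentration-response up to 50 uM; loss of signal fitted versus DMSO.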
For `CN(C)[C@@H]1C(=O)C(C(N)=O)=C(O)[C@@]2(O)C(=O)C3=C(O)c4c(O)cccc4[C@@](C)(O)[C@H]3[C@H](O)[C@@H]12`, the compound was called inactive.

Consider `CCCCOC(=O)c1ccccc1C(=O)O`, for which the compound was called inactive. Take `CCOP(=S)(OCC)OC(Cl)C(Cl)(Cl)Cl` (stereo not drawn): the AC50 is 16.2 µM (active).

As to `CCOP(=S)(OCC)Oc1ccc([N+](=O)[O-])cc1`, the AC50 is 17.5 µM (active). The same measure, in the same setting: the figure for `CNC(=O)ON=C(SC)C(=O)N(C)C` is 20.2 µM (active); for `COP(=O)(OC)OC(Br)C(Cl)(Cl)Br` (stereo not drawn) it is 3.82 µM (active).

In the case of `CCOP(=S)(Oc1cnc(C(C)(C)C)nc1)OC(C)C` (stereo not drawn), the AC50 is 25 µM (active). With `CCCSP(=O)(OCC)Oc1ccc(Br)cc1Cl` (stereo not drawn), the AC50 is 0.968 µM (active). On the same count and under the same terms, the value for `COP(=O)(OC)SCn1c(=O)oc2cc(Cl)cnc21` was 18.5 µM (active).
